Test results: PubChem BioAssay (NCI)
This is part of a sample that, as a whole, favours compounds with a hit. Of some 83,000 tested, about 20% had one in any assay.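 Growth was measured after 48 h exposure to one concentration of compound in 96-well plates. Values under 10 count as active.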 Calls of active or inactive are those of the source.

Tests used:
Assay in all cases: NCI-60 one-dose screen, 48 h (100 = growth as untreated, 0 = no growth, -100 = all killed)
Settings in all cases: 10 µM unless noted
SK-MEL-2 melanoma = system: SK-MEL-2 melanoma
EKVX NSCLC = system: EKVX NSCLC
SN12C renal = system: SN12C renal
UO-31 renal = system: UO-31 renal
TK-10 renal = system: TK-10 renal
ACHN renal = system: ACHN renal
CAKI-1 renal = system: CAKI-1 renal
A498 renal = system: A498 renal
CCRF-CEM leukemia = system: CCRF-CEM leukemia
MOLT-4 leukemia = system: MOLT-4 leukemia

Measured: growth

CCCCCCCC/C=C\CCCCCCCCOc1ccc(CC(=O)NCC[N+]2(C)CCOCC2)cc1
inactive: SK-MEL-2 melanoma 112% | EKVX NSCLC 91.2% | SN12C renal 64.1% | UO-31 renal 93.5% | TK-10 renal 44.7% | ACHN renal 82.9% | CAKI-1 renal 53.5% | A498 renal 91.8% | CCRF-CEM leukemia 53% | MOLT-4 leukemia 79.9%

COc1ccc(/C=C/C(=O)c2ccc(NC(=O)CSc3nc4c([nH]3)c(=O)n(C)c(=O)n4C)cc2)cc1OC
inactive: SK-MEL-2 melanoma 110% | EKVX NSCLC 88.5% | SN12C renal 85.3% | UO-31 renal 90.8% | TK-10 renal 97.9% | ACHN renal 94.4% | CAKI-1 renal 84.7% | A498 renal 71.7% | CCRF-CEM leukemia 66% | MOLT-4 leukemia 72.4%

CCn1c(-c2cc3c([nH]c4ccccc43)c(-c3cccc(O)c3)n2)n[nH]c1=S
active: SK-MEL-2 melanoma -22.2% | TK-10 renal 9.38%
inactive: EKVX NSCLC 56.9% | SN12C renal 63.6% | UO-31 renal 47.3% | ACHN renal 61.1% | CAKI-1 renal 47.9% | A498 renal 35% | CCRF-CEM leukemia 28% | MOLT-4 leukemia 25.6%

O=C(/C=C/C12c3ccccc3C(c3ccccc31)C1C(=O)NC(=O)C12)c1ccc(Br)cc1 (stereo not given)
active: CCRF-CEM leukemia -3.91% | MOLT-4 leukemia 3.02%
inactive: SK-MEL-2 melanoma 52.2% | EKVX NSCLC 60.2% | SN12C renal 46.2% | UO-31 renal 41.4% | TK-10 renal 61.2% | ACHN renal 66.2% | CAKI-1 renal 56.4% | A498 renal 60.2%

CC1(C)CC[C@]23CC[C@]4(C)[C@H](CC[C@@H]5[C@@]6(C)C/C(=C/c7ccncc7)C(=O)C(C)(C)[C@@H]6CC[C@]54C)[C@H]2[C@H]1OC3
active: A498 renal -3.63%
inactive: SK-MEL-2 melanoma 80.9% | EKVX NSCLC 92.3% | SN12C renal 76.7% | UO-31 renal 57.1% | TK-10 renal 97% | ACHN renal 91% | CAKI-1 renal 66.4% | CCRF-CEM leukemia 44.3% | MOLT-4 leukemia 50.4%

NS(=O)(=O)c1ccc(NC(=O)/C(=C\c2ccc(Cl)cc2Cl)NC(=O)c2ccccc2)cc1
inactive: SK-MEL-2 melanoma 95.3% | EKVX NSCLC 99.6% | SN12C renal 94.7% | UO-31 renal 75.8% | TK-10 renal 104% | ACHN renal 98.2% | CAKI-1 renal 88.6% | A498 renal 95% | CCRF-CEM leukemia 105% | MOLT-4 leukemia 92.3%

O=C1/C=C/[C@@H](O)[C@@H]2C[C@@H](O)C[C@H]2/C=C/CCC[C@@H](O)CCO1
inactive: SK-MEL-2 melanoma 122% | EKVX NSCLC 82% | SN12C renal 106% | UO-31 renal 108% | TK-10 renal 115% | ACHN renal 104% | CAKI-1 renal 83.7% | A498 renal 66.7% | CCRF-CEM leukemia 116% | MOLT-4 leukemia 106%

O=S(=O)(NCCCNc1nccc(-c2c(-c3cccc(F)c3)nc3occn23)n1)c1ccc(F)cc1
inactive: SK-MEL-2 melanoma 55.5% | EKVX NSCLC 54.3% | SN12C renal 51.2% | UO-31 renal 31.4% | TK-10 renal 56.7% | ACHN renal 46% | CAKI-1 renal 37.1% | A498 renal 45.7% | CCRF-CEM leukemia 31.9%
active: MOLT-4 leukemia 8.3%

O=C1/C(=C/c2ccc(F)cc2)CN(C(=O)C(Cl)Cl)C/C1=C\c1ccc(F)cc1
active: SK-MEL-2 melanoma -16% | EKVX NSCLC -17.9% | SN12C renal -72.5% | UO-31 renal -83.4% | TK-10 renal -59.8% | ACHN renal -98.3% | CAKI-1 renal -55.4% | A498 renal -84.3% | CCRF-CEM leukemia 2.43% | MOLT-4 leukemia -18.2%

Cc1ccc(-c2nc(SCc3nc4cc(Cl)c(Cl)cc4[nH]3)[nH]c(=O)c2C#N)cc1
inactive: SK-MEL-2 melanoma 90.1% | EKVX NSCLC 96.4% | SN12C renal 102% | UO-31 renal 81.7% | TK-10 renal 99.3% | ACHN renal 106% | CAKI-1 renal 88.3% | A498 renal 112% | CCRF-CEM leukemia 111% | MOLT-4 leukemia 101%

CC(=O)ON1CCCC(P(=O)(OCCSC(=O)C(C)(C)C)OCCSC(=O)C(C)(C)C)C1=O (stereo not given)
active: SN12C renal 3.59% | UO-31 renal -0.776% | A498 renal -8.82% | CCRF-CEM leukemia -6.31%
inactive: SK-MEL-2 melanoma 50.6% | EKVX NSCLC 22.8% | TK-10 renal 27.2% | ACHN renal 20.1% | CAKI-1 renal 24% | MOLT-4 leukemia 15.5%

COc1ccc(/C=C(/C(=O)n2cnnn2)c2cc(OC)c(OC)c(OC)c2)cc1
inactive: SK-MEL-2 melanoma 57.6% | EKVX NSCLC 46.5% | SN12C renal 42.6% | UO-31 renal 42.4% | TK-10 renal 44.9% | ACHN renal 48% | CAKI-1 renal 36.1% | MOLT-4 leukemia 40.5%
active: A498 renal 1.86% | CCRF-CEM leukemia 5.78%

CCN1CCN(C(=O)[C@]23CC[C@@H](C)[C@H](C)[C@@H]2C2=CC[C@@H]4[C@@]5(C)C/C(=C/c6cccnc6)C(=O)C(C)(C)[C@@H]5CC[C@@]4(C)[C@]2(C)CC3)CC1
active: CCRF-CEM leukemia 8.77% | MOLT-4 leukemia 2.7%
inactive: SK-MEL-2 melanoma 28.3% | EKVX NSCLC 41.5% | SN12C renal 29.6% | UO-31 renal 10.5% | TK-10 renal 43.1% | ACHN renal 20.7% | CAKI-1 renal 39.8% | A498 renal 43.8%

COc1cc(C(=O)n2nc(N3CCOCC3)c3cc(-n4cccc4)ccc32)cc(OC)c1OC
active: A498 renal 0.812%
inactive: SK-MEL-2 melanoma 92.1% | EKVX NSCLC 60.6% | SN12C renal 69% | UO-31 renal 32.9% | TK-10 renal 88.4% | ACHN renal 49.8% | CAKI-1 renal 60.6% | CCRF-CEM leukemia 36.4% | MOLT-4 leukemia 33.1%

CCCCCCCCCCCCCOC(=O)c1c(C)[nH]c(/C=C2\N=C(c3ccc[nH]3)C=C2OC)c1C
inactive: EKVX NSCLC 52.3% | SN12C renal 40.7% | TK-10 renal 34.4% | A498 renal 10.3% | CCRF-CEM leukemia 17.8% | MOLT-4 leukemia 22.8%
active: SK-MEL-2 melanoma -42.1% | UO-31 renal -54.4% | ACHN renal 8.11% | CAKI-1 renal -7.49%

COc1cccc(NCc2nnc(Nc3ccc(Cl)cc3)c3ccccc23)c1
inactive: SN12C renal 14.5%
active: SK-MEL-2 melanoma -34.4% | EKVX NSCLC -0.284% | UO-31 renal -42.5% | TK-10 renal -40.9% | ACHN renal -5.35% | CAKI-1 renal 9.01% | A498 renal -26.8% | CCRF-CEM leukemia -4.42% | MOLT-4 leukemia -27.2%

NC(=O)c1cccc([C@@H]2O[C@H](CO)[C@@H](O)[C@H]2O)c1
inactive: SK-MEL-2 melanoma 103% | EKVX NSCLC 99% | SN12C renal 94.1% | UO-31 renal 52.1% | TK-10 renal 55.5% | ACHN renal 93.1% | CAKI-1 renal 80.9% | A498 renal 86.6% | CCRF-CEM leukemia 11%
active: MOLT-4 leukemia -1.79%

CC1C(/C=N/NC(N)=S)C(C#N)(C#N)C1(C#N)C#N (stereo not given)
inactive: SK-MEL-2 melanoma 114% | EKVX NSCLC 104% | SN12C renal 105% | UO-31 renal 82.4% | TK-10 renal 118% | ACHN renal 103% | CAKI-1 renal 91.8% | A498 renal 103% | CCRF-CEM leukemia 96.5% | MOLT-4 leukemia 88.8%

COC(=O)CC[C@@H]1O[C@@H](c2ccc(F)cc2)[C@@H](O)[C@H]1O
inactive: SK-MEL-2 melanoma 109% | EKVX NSCLC 104% | SN12C renal 109% | UO-31 renal 94% | TK-10 renal 101% | ACHN renal 101% | CAKI-1 renal 96.8% | A498 renal 112% | CCRF-CEM leukemia 107% | MOLT-4 leukemia 105%

O=C(Cc1ccc(/C=C/C(=O)c2ncc[nH]2)cc1)Nc1cc(C(F)(F)F)cc(C(F)(F)F)c1
inactive: SK-MEL-2 melanoma 110% | EKVX NSCLC 108% | SN12C renal 94.9% | UO-31 renal 62.9% | TK-10 renal 115% | ACHN renal 105% | CAKI-1 renal 78.5% | A498 renal 94.3% | CCRF-CEM leukemia 92.9% | MOLT-4 leukemia 67.7%

C=C1C(=O)O[C@H]2[C@H]1CC/C(COC(=O)c1ccc(C(=O)O)s1)=C\CC[C@@]1(C)O[C@@H]21
active: SN12C renal -8.57% | CAKI-1 renal 8.39% | CCRF-CEM leukemia -28.7% | MOLT-4 leukemia -7%
inactive: SK-MEL-2 melanoma 49.5% | EKVX NSCLC 34.2% | UO-31 renal 29% | TK-10 renal 13.1% | ACHN renal 17.4% | A498 renal 104%
